Measurements published in PubChem BioAssay.
The source made the active and inactive calls. No rule for the calls is given here.

biological target: Pantothenate synthetase (Mycobacterium tuberculosis (strain ATCC 25618 / H37Rv)) (UniProt P9WIL5); assay: Recombinant Mtb pantothenate synthetase (PanC) inhibitors, coupled enzyme, confirmatory (AID 375); details: coupled enzyme assay; at 10 µM, stronger effect = higher value;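 also: 0% = full reaction with vehicle and 100% = no enzyme background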
Sequence (P9WIL5 whole entry, looked up): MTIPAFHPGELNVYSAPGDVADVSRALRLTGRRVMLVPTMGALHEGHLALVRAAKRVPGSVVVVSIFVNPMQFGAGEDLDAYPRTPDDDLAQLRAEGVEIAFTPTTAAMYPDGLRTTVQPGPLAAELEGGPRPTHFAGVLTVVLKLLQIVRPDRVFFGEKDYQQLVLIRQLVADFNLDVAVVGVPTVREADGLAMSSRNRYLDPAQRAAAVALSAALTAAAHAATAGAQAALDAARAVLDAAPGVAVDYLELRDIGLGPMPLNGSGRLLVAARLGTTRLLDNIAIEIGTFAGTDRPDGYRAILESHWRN

Row | Compound | inhibition
1 | CCc1cc(C(=O)OC)c(NC(=O)CCC(=O)O)s1 | 2% (inactive)
2 | CC(NC(=O)c1ccco1)C(c1cccs1)N1CCN(c2ccc(F)cc2)CC1 (stereo not given) | 0% (inactive)
3 | CCOC(=O)c1cc2c(=O)n3ccccc3nc2n(CCCOC)c1=NC(=O)C(C)(C)C | 4% (inactive)
4 | Cc1noc(C)c1COC(=O)c1ccccc1Oc1ccccc1 | 0% (inactive)
5 | Cc1noc(NS(=O)(=O)c2ccc(N)cc2)c1C | 0% (inactive)
6 | O=C(Nc1cccc(F)c1)N1CC=C(n2c(=O)[nH]c3ccccc32)CC1 | 5% (inactive)
7 | Cc1cc(N2C(=O)C(O)=C(C(=O)c3ccc(C)o3)C2c2cccs2)no1 (stereo not given) | 0% (inactive)
8 | CC(=O)OCC(=O)[C@@]1(O)CC[C@H]2[C@@H]3CCC4=CC(=O)C=C[C@]4(C)[C@@]3(Cl)[C@@H](Cl)C[C@@]21C | 0% (inactive)
9 | Cc1ccc(S(=O)(=O)N2CCCC2C(=O)n2nc(C)cc2C)cc1 (stereo not given) | 0% (inactive)
10 | CC(C)Cn1c(CN2CCN(c3ccccc3F)CC2)nc2c1c(=O)[nH]c(=O)n2C | 0% (inactive)
11 | CCOC(=O)CCC(=O)c1c(C)oc2ccc(OC)cc12 | 4% (inactive)
12 | O=C(CCn1c(=O)sc2ccccc21)Nc1cccnc1 | 6% (inactive)
13 | COC(=O)Nc1nnc(CCc2ccccc2)s1 | 2% (inactive)
14 | CC1CN(c2nc3ccccc3nc2C(C#N)C(=O)OC2CCCCC2)CC(C)O1 (stereo not given) | 2% (inactive)
15 | COc1ccc(CC(NC(C)=O)C(=O)N2CCN(C(=O)N(C(C)C)C(C)C)CC2)cc1 (stereo not given) | 0% (inactive)
16 | O=C(Nc1ccc2c(c1)OCO2)c1ccc(Br)c(S(=O)(=O)N2CCCC2)c1 | 1% (inactive)
17 | O=c1c2c(nc3nc(CCc4ccccc4)[nH]n13)CCC2 | 9% (inactive)
18 | O=C(Cc1cccs1)NCc1ccc(F)cc1 | 0% (inactive)
19 | COC(=O)c1[nH]c2c(c1C)C(=O)CC(c1cccs1)C2 (stereo not given) | 3% (inactive)
20 | CCN1CCN(Cc2ccccc2NC(=O)Nc2ccc(C)cc2)CC1 | 3% (inactive)

Row | Compound | inhibition
21 | Cc1cc(C)n(CC(=O)n2c3c(c4ccccc42)CCCC3)n1 | 2% (inactive)
22 | O=C(Nc1ccc(N2CCOCC2)cc1)Nc1ccc2nc(-c3ccco3)c(-c3ccco3)nc2c1 | 4% (inactive)
23 | Cc1sc2nc(SCC(=O)Nc3c(C)n(C)n(-c4ccccc4)c3=O)n(C)c(=O)c2c1C | 0% (inactive)
24 | CCC1CCCCN1C(=O)C1CC(c2cc(Cl)c(OC)cc2OC)=NO1 (stereo not given) | 1% (inactive)
25 | CC(=O)c1c(C)nn(CC(O)COc2ccc3c(c2)CCC3)c1C (stereo not given) | 0% (inactive)
26 | O=C(CSCc1ccccn1)Nc1ccccc1 | 0% (inactive)
27 | CC(C)(C)c1ccc2c(c1)OCC(C(=O)O)O2 (stereo not given) | 4% (inactive)
28 | CN(C)[C@@H]1C(=O)C(C(N)=O)=C(O)[C@@]2(O)C(=O)C3=C(O)c4c(O)ccc(Cl)c4[C@@H](O)[C@H]3C[C@@H]12 | 0% (inactive)
29 | Cc1nc(N)c(C#N)c(-c2cccnc2)c1C | 0% (inactive)
30 | O=C1CC(Cc2ccccc2)C(=O)N1CCc1ccc2c(c1)OCO2 (stereo not given) | 3% (inactive)
31 | Clc1ccc(Nc2ncnc3c2cnn3-c2ccccc2)cc1 | 6% (inactive)
32 | COc1ccccc1NC(=O)c1cc2n(n1)C(C(F)(F)F)CC(c1ccc3c(c1)OCO3)N2 (stereo not given) | 0% (inactive)
33 | CCc1cc2c(=O)c(-c3ccc4c(c3)OCCO4)coc2cc1OC(=O)c1ccco1 | 0% (inactive)
34 | Cc1ccc2c(c1C)NC(C(=O)O)C1CC=CC21 (stereo not given) | 0% (inactive)
35 | COc1cc(NC(=O)Cc2nn(C)c(=O)c3ccccc23)cc(OC)c1 | 0% (inactive)
36 | Cc1cccc(-c2noc(CCC(=O)Nc3ccccc3)n2)c1 | 5% (inactive)
37 | CCOC(=O)CN1CC23C=CC(O2)C(C(=O)Nc2ccc(OC)cc2OC)C3C1=O (stereo not given) | 0% (inactive)
38 | Cc1cccc(OCC(=O)N2CCC(N3CCCCCC3)CC2)c1 | 0% (inactive)
39 | CC(C)[C@H](NC(=O)OC(C)(C)C)c1nnc(S(=O)(=O)Cc2c(F)cccc2Cl)o1 | 0% (inactive)
40 | Cc1cccc(-n2nnnc2SCc2csc(-c3ccccc3)n2)c1 | 0% (inactive)
